Numbering of substitutions follows the chain as printed. Over roughly 24,000 sequences, “enrichment r” has its median near 0.99; the highest 2% begin near 3.7. The sample as a whole holds a higher share of the highest values than the screen did.

T1: UNK ZnF1-3 (human, UniProt Q9C0B0 31-174)
T1 sequence: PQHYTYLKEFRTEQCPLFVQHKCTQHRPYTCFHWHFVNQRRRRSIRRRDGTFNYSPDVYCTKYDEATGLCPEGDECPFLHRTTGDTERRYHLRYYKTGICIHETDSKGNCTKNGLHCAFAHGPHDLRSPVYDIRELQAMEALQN

B1: chr15:100049815:100049816:+_ENSMUSG00000023026_ENSMUST00000100203|mus_mus|motif|central (ssRNA)
RNA: GGGAGUUCUACAGUCCGACGAUCAAUGAGUUAAUAGAACACUGUCCAGCCAGAUGUUAAAUUUAAAAAUGUAUAUCGGACCGGAUUUCAAAUAAAUAAAAAAACCUUUAUACAUAAUUACACAGUACUAUAGUUUGAAUUGGACAACAGAGGAUUGAGCAUCA
B2: chr5:38529146:38529147:-_ENSMUSG00000029126_ENSMUST00000031009|mus_mus|FALSE|FALSE (ssRNA)
RNA: GGGAGUUCUACAGUCCGACGAUCAGAAAAGCUAAAGUAGCCCUGGCUUACCCAAAAUUACAUUUCACUUUGCCCACUGGCUAAUAAAACAAAACAAAACAAAACAAAAAACCCAAACUGCACCUGCAUUCAGGGCUGUACGUGCAACAGAGGAUUGAGCAUCA
B3: 28740388_28740508_4059_3pUTR_ENSMUSG00000048271_ENSMUST00000114884|mouse|control|control (ssRNA)
RNA: GGGAGUUCUACAGUCCGACGAUCUUUGAGCUGGUAACAUUCUUUCCUGAAUCUAAAACUCUGUGACCAAUCACAUAGCAGGAUCACGAAGAACAAGGUCUACAUGCAUUAUAAGCACUCGGAAACAAAAGAACACGAGAACAGCAACAGAGGAUUGAGCAUCA
B4: chr7:149068622:149068623:-_ENSMUSG00000025139_ENSMUST00000001950|mus_hu|mus_mus_mus_hu_False|58_98 (ssRNA)
RNA: GGGAGUUCUACAGUCCGACGAUCGUGAGGCCUCUGAGUGAGGUUCCUGGUCUGUCCUGGGUUAGAGUUGUUAAUAUCACUAAGUGGACCAUCUAGAACGUUCCAGUCCCGCCUGACACCUUCAUUCCCAAUGGAGAAGAAAUCCAACAGAGGAUUGAGCAUCA
B5: chr14:21343309:21343310:-_ENSMUSG00000021816_ENSMUST00000161445|mus_hu|motif|central (ssRNA)
RNA: GGGAGUUCUACAGUCCGACGAUCAGGAUCGGACCAUAACAAGUCACACAUUGGUCCAAAUGCAGGUGGCUCUUUGAAUCGGUCGGAUCUCCUAAUAUCAUCCAGUGUGUGUAUUUCUGGUGAAAGUCCACCAUGAACACAAAGCAACAGAGGAUUGAGCAUCA
B6: chr1:78194255:78194256:-_ENSG00000077254_ENST00000357428|hu_mus|motif|central (ssRNA)
RNA: GGGAGUUCUACAGUCCGACGAUCAUUGCUGUCCUCAGGAAAGCCUUUGGAGCCACUCUCAUUUUCUGCUUUCUCGCUGCUGCGGCAAGACUCGCACGACUGAAAAUCCACAUCUGACUGGCUCUUCUCUUCCUCCACCGUCUCCAACAGAGGAUUGAGCAUCA
B7: chr7:128503047:128503048:+_ENSG00000128524_ENST00000249289|hu_mus|FALSE|FALSE (ssRNA)
RNA: GGGAGUUCUACAGUCCGACGAUCGGUGGUAUCCUUCUCCACUACCAGGAAAUUAGGGUGGCGGUUCUUGUUUAGCUCCCCUAUGCCGCCCAACAGGAAACCAGUCACCGUGUCCUCGUCUCCAAUCACCGCGAUUAGCUUACCCAACAGAGGAUUGAGCAUCA
B8: chrX:17854524:17854525:+_ENSMUSG00000037369_ENSMUST00000044484|mus_hu|motif|central (ssRNA)
RNA: GGGAGUUCUACAGUCCGACGAUCUCGUGAAUUACUCUCAUUAGUGACAAAAAGCAGAUCAAAAACCUCCACUUCACAAAUGCGGCAGUAAUGAGCUGGUUCUUCUUUUGUCCGCCCAUGCCAUAUAAUCUCUUUUCCUGCAGCCAACAGAGGAUUGAGCAUCA
B9: chr1:66485654:66485655:+_ENSMUSG00000015222_ENSMUST00000024639|mus_mus|FALSE|FALSE (ssRNA)
RNA: GGGAGUUCUACAGUCCGACGAUCAAUUUUUUAUAUAAAAUUGUAACAAUUACUACAGUUGGGGGAUGAAAUUAUUUCUCUAUGGUUUGUAAAGAAUGAAUAUGACACCUGCUCAGAGCCCACUCCUGCCAAGAGCUCAUGCCUCAACAGAGGAUUGAGCAUCA
B10: chr14:48151594:48151595:+_ENSMUSG00000037536_ENSMUST00000168833|mus_mus|FALSE|FALSE (ssRNA)
RNA: GGGAGUUCUACAGUCCGACGAUCAUUGAAGUUUUUUUAAAAAAUUUUUAACCAGACAAAAGGAUGCACAACAUUUUAAUCUAUUAUAUGAUAUUGUCUUAUUCUGUGGUGAUUAUGUUUAGUCAGCUGUUCAUAAUAUACAAUCAACAGAGGAUUGAGCAUCA
B11: chr14:62214197:62214198:+_ENSG00000100644_ENST00000337138|hu_hu|FALSE|FALSE (ssRNA)
RNA: GGGAGUUCUACAGUCCGACGAUCAGCAUUAUUAUUUAUGUAAAAUGUGAAAAAAAAGGUGUAAAAAUUUUUCAACUGCCUAUGAUCAUGAUGAAAGGUUACUGCCUUCUUACAAAAAUUAUAUUGGCAUCUUCUUAAAAAUAACAACAGAGGAUUGAGCAUCA
B12: chr1:66485654:66485655:+_ENSMUSG00000015222_ENSMUST00000024639|mus_mus|motif|central (ssRNA)
RNA: B9 RNA with U80G, A81G
B13: chr10:117127018:117127019:-_ENSMUSG00000020184_ENSMUST00000020408|mus_hu|FALSE|FALSE (ssRNA)
RNA: GGGAGUUCUACAGUCCGACGAUCAACAGAGCAAGACUCGGUCUCAAAAAAAAUAAUAAGUUACAUUUAAAUGUCAUAUACAUAUUUAAGAAAAAAAAAAACCAAGUACUUCUCAUUUAAGACAGAGUAGAAAUUAUUUAAAAUCAACAGAGGAUUGAGCAUCA
B14: chr1:58468927:58468928:-_ENSMUSG00000026034_ENSMUST00000148330|mus_mus|mus_mus_mus_hu_False|18_78 (ssRNA)
RNA: GGGAGUUCUACAGUCCGACGAUCAAUUACUGAAAAAGAUGUUCAUUACCUUAGCUAGGCCAUGUAUGAACCAAAUUACCCAAACAAAAUAAACAUGGCAAUAUAAAAAUGUUAAGAAAAUAACUUACUGUACAAAAUAACUUACAACAGAGGAUUGAGCAUCA
B15: chr1:58468927:58468928:-_ENSMUSG00000026034_ENSMUST00000148330|mus_mus|mus_mus_mus_hu_False|58_78 (ssRNA)
RNA: B14 RNA with C78U, C80U, C84A, A118U, A119U, A122C, C123A, U124A, U125A, A126G

This test deals with T1, UNK ZnF1-3. Briefly: nsRBNS (natural sequence RNA bind-n-seq); RBNS binding buffer (assumed for nsRBNS): 25 mM Tris pH 7.5, 150 mM KCl, 3 mM MgCl2, 0.01% Triton X-100, 500 ug/ml BSA, 20 U/ml SUPERase-In, 4 C; UNK is unkempt and MSI1 is Musashi-1; names of the RNAs are library labels; protein concentration not given here; high values mean tight binding.
Turning to B1, the binding signal was 2.23 enrichment R.

B2 showed a binding signal of 4.49 enrichment R.

Take B3: the binding signal came to 1.22 enrichment R.

B4 registered a binding signal of 0.755 enrichment R.

The molecule B5 had a binding signal of 0.921 enrichment R.

Turning to B6, the binding signal stood at 0.703 enrichment R.

B7 came in with a binding signal of 0.494 enrichment R.

Take B8: the binding signal was found to be 0.845 enrichment R.

Take B9: the binding signal came out at 2.92 enrichment R.

B10 yielded a binding signal of 3.47 enrichment R.

In the case of B11, the binding signal amounted to 29 enrichment R.

B12 came in with a binding signal of 4.27 enrichment R.

Molecule B13 yielded a binding signal of 18 enrichment R.

B14 came in with a binding signal of 1.35 enrichment R.

With B15, the binding signal came to 3.96 enrichment R.

These data come from article PMC12136788.
